For this experiment, the system named is HL-60(TB) leukemia. Put plainly: NCI-60 one-dose screen, 48 h (100 = growth as untreated, 0 = no growth, -100 = all killed).

The results in this text go back to PubChem BioAssay (NCI).

Several values for one entry are separate records, joined by “and”; a condition that tells them apart may be missing. Equal entries are not always repeated. The panel holds about 83,000 compounds, 20% with a hit somewhere; the sample as a whole holds those more often.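 A percent growth of 40 corresponds to 60% growth inhibition; 0 means no net growth; -100 means all cells died. Active threshold: below 10.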 Unmarked numbers belong to inactive results. Activity calls are given as the source filed them.

With `O=C1Nc2ccc(C(=O)O)c(O)c2C1=O`, where the note is “10 µM unless noted”, the growth was 99.8%.
Regarding `CC(C)c1ccc(NC(=O)Nc2ccc(NC(=O)CCCC(=O)NOCc3ccccc3)cc2)cc1`, the growth (10 µM unless noted) was 17.9%.
With `NS(=O)(=O)c1ccc(CCN2C(=O)C=CC2=O)cc1`, under “10 µM unless noted”, the growth was 99.6%.
Take `Cc1cccc2c(=O)c3c(sc12)c(NCCCN)nc1ccccc13`: the growth (10 µM unless noted) was -34.9% (active).
The same measure, in the same setting: the result for `COc1cc(CNC(=O)/C=C/C=C/c2ccc3c(c2)OCO3)ccc1OCc1cn(-c2ccc(Cl)c(Cl)c2)nn1` reads 85.4%.
Regarding `COc1cc(NCCCCCN)c2ncccc2c1`, the growth (10 µM unless noted) was 83.2%.
On the same count and under the same terms, the result for `OC(c1ccccn1)C(O)c1ccccn1` (stereo unspecified) reads 97.3%; that for `O=C(N/N=C/c1ccccc1)N/N=C/c1ccccc1`, 95.3% and 98.4%.
On to `COc1cnc2c(c1)C(=O)c1c-2n(CCCN2CCCC2)c(=O)c2cc([N+](=O)[O-])ccc12`, for which, for the setting “10 µM unless noted”, the growth was -24.9% (active).
On to `COC(=O)CNC(=O)[C@@H](OC)[C@@H]1Cc2cc3cc(OC4CC(OC5CC(O)C(O)C(C)O5)C(O)C(C)O4)c(C)c(O)c3c(O)c2C(=O)[C@H]1OC1CC(OC2CC(OC3CC(C)(O)C(O)C(C)O3)C(O)C(C)O2)C(O)C(C)O1` (stereo partly specified), for which the growth (10 µM unless noted) is 41%.
Consider `CCc1ccccc1NC(=O)/C(C#N)=C/c1ccc(OC)cc1`, for which, where the note is “10 µM unless noted”, the growth is 138%.
`CCCCC1(CC)COC(CCC)OC1` (stereo unspecified): the growth (10 µM unless noted) was 115%.
On to `COc1ccc2nc(NC(=O)CN3CCn4c(nnc4C(F)(F)F)C3)sc2c1`, for which the growth (10 µM unless noted) is 103%.
On to `ClCc1ccc(-c2ccc(Cn3cnc4nc(Cl)nc(Cl)c43)cc2)cc1`, for which, for the setting “10 µM unless noted”, the growth was -78.9% (active).
For the molecule `OB(O)c1cccc(-c2nc3ccc4[nH]ncc4c3c3c2CCCC3)c1F`, the growth (10 µM unless noted) was 32.1%.
The same measure, in the same setting: in the case of `COc1ccc(C2=Nc3c/c(=C\c4c(O)[nH]c5ccc(Cl)cc45)ccc3=N2)cc1` it was 6.79% (active).
The same measure, in the same setting: in the case of `COc1ccc(N=C2NN=C(c3ccc(F)cc3)CS2)cc1OC` it was 84.5%.
Regarding `CCC1=C[C@@H]2CN(C1)Cc1c([nH]c3ccccc13)[C@@](C(=O)OC)(c1cc3c(cc1OC)N(C)[C@H]1[C@@](O)(C(=O)OC)[C@H](OC(C)=O)[C@]4(CC)[C@@H]5C[C@@H]5CN5CC[C@]31[C@@H]54)C2`, the growth (10 µM unless noted) was -57.3% (active).
`Cc1c2oc3c(C)ccc(C(=O)N[C@@H]4C(=O)N[C@H](C(C)C)C(=O)N5CCC[C@H]5C(=O)N(C)CC(=O)N(C)[C@@H](C(C)C)C(=O)O[C@H]4C)c3nc-2c(C(=O)N[C@@H]2C(=O)N[C@H](C(C)C)C(=O)N3CCC[C@H]3C(=O)N(C)CC(=O)N(C)[C@@H](C(C)C)C(=O)O[C@H]2C)c(N)c1=O`: where the note is “0.0025 µM”, the growth was 42.6%.
Consider `COc1cccc2c1C(=O)c1c(O)c3c(c(O)c1C2=O)C[C@@](O)(C(=O)CO)C[C@@H]3OC1CC(N)C(O)C(C)O1` (stereo partly specified), for which, for the setting “0.0025 µM”, the growth was 100%.
Regarding `CN(C)CCNc1ncc(F)c(-c2cnc3cc(-c4cnn(C)c4)ccn23)n1`, under “0.005 µM”, the growth is 101%.
